Data: PubChem BioAssay AID686979 (National Center for Advancing Translational Sciences (NCATS), 2013)
Several values for one entry are separate records, joined by “and”; a condition that tells them apart may be missing. Equal entries are not always repeated. About 50,000 (12%) of roughly 420,000 compounds were called active. Not shown: some 26% with an inconclusive outcome. What follows is part of a selection rich in actives, with near analogues and random picks from the rest. A number with no mark means an inactive call. Calls come from the whole dose curve; as a rule, active = well fitted inhibition curve with a large enough effect; inconclusive = small, poorly fitted or top-dose-only effect; inactive = flat fitted curve, though single readings scatter.

Assay: qHTS for Inhibitors of human tyrosyl-DNA phosphodiesterase 1 (TDP1): qHTS in cells in presence of CPT; note: nearly all actives have a fitted effect of over 55% in size
Details: chicken DT40 Tdp1-/-;hTDP1 cells + 20 nM CPT, ATP luminescence, 48 h; series mostly up to 46.2 µM; activity change, negative = growth inhibition: at the top concentration
Procedure, shortened: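 Chicken DT40 Tdp1-/- cells stably complemented with human TDP1 were seeded at 400 cells/well in medium containing 20 nM camptothecin, exposed to pin-transferred compounds, and grown at 37 °C for at least 48 hr. Viability was read as ATP luminescence.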
% is set by controls: 0 for no effect and ±100 for the full control effect; potency is the fitted concentration of half-maximal effect.

In order of rising “activity change, negative = growth inhibition” value:
1. COc1ccc(N=Cc2c(O)[nH]c3ccccc23)cc1OC  -29%
2. Cc1cc(N2C(=O)C(=O)/C(=C(/O)c3ccccc3)C2c2cccc(Br)c2)no1 (stereo unspecified)  -28.5%
3. Cc1c(Br)ccc(NC(=O)COc2ccccc2C(N)=O)c1C  -28.1%
4. CC(=O)O[C@H]1CC[C@@]2(C)[C@@H](CC[C@@H]3[C@@H]2CC[C@]2(C)[C@@H](C(C)(C)O)C[C@@H]32)C1  -27.7%
5. COc1cc2nc(CN(C)Cc3ccc(F)cc3)[nH]c(=O)c2cc1OC  -27.7%
6. O=C(Nc1cccc(F)c1)N1CCC2(CC1)CCN(S(=O)(=O)c1ccccc1)CC2  -27.3%
7. CN(C)S(=O)(=O)c1ccc(C(=O)NCC2(N3CCOCC3)CCCCC2)cc1  -27%
8. Cc1ccc(S(=O)(=O)N2CCOCC2)cc1C(=O)Nc1ccccc1N1CCCC1  -26.6%
9. C=CCn1c(CNC(=O)c2ccco2)nnc1SCC(=O)c1ccc(OC)cc1  -26.5%
10. CCOc1ccc(NC(=O)C2CCN(S(=O)(=O)c3cc(-c4noc(C)n4)ccc3C)CC2)cc1  -26.3%
11. Cc1cccc(NC(=S)N2CCCC(c3nc4ccccc4[nH]3)C2)c1 (stereo unspecified)  -26%
12. CCOc1cccc2c1OC1(CCCCC1)N1N=C(c3cccnc3)CC21 (stereo unspecified)  -25.9%
13. CCOC(=O)c1c(SCC(=O)Nc2cccc(C)c2C)nc(=O)[nH]c1C  -25.5%
14. COC(=O)[C@@H]1C[C@@]2(O)[C@@H](O)[C@@H](O)[C@@H](O)C[C@H]2N1Cc1ccc(C)s1  -25%
15. Cc1ccccc1N1CCN(CCCN2C(=O)C3CCCCN3C2=O)CC1 (stereo unspecified)  -24.5%
16. COc1cc(F)c(C2=CC(=O)CC(C)(C)C2)cc1F  -23.9%
17. COc1ccccc1-c1sc2ccccc2c1-c1ccc(C(C)=O)cc1  -23%
18. COCCNC(=O)C1(C)CCCN(Cc2cccc(F)c2)C1 (stereo unspecified)  -22.2%
19. CCn1c(CNC(=O)C23CC4CC(CC(C4)C2)C3)nnc1SCC(=O)Nc1ccc(OC)cc1  -21.9%
20. Cc1c(CNC2CCCCC2)c(C(=O)O)c(C)n1Cc1cccc(Cl)c1  -21.2%
21. Nc1nonc1-n1nnc(C(=O)N/N=C/c2ccc(Cl)cc2)c1-c1ccc2c(c1)OCO2  -20.4%
22. CC(=O)c1ccc(NC(=O)C(C)NCc2ccc(Cl)cc2)cc1 (stereo unspecified)  -18.7%
23. FC(F)(F)c1cccc(Cc2noc(CN3CCC(N4CCCCC4)CC3)n2)c1  -18.7%
24. O=C(NCc1ccco1)/C(=C/c1ccco1)NC(=O)c1ccccc1  -17%
25. CC(C)N1C(=O)N(c2ccccc2)C(C)(O)CC1(C)C (stereo unspecified)  -17%
26. COc1ccc(/C=N/Nc2nc3ccccc3c(=O)[nH]2)cc1  -16.4%
27. COc1ccc(CCNC(=O)COC(=O)C2CC2C)cc1 (stereo unspecified)  -15.7%
28. NS(=O)(=O)c1ccc(Nc2nc(-c3ccccc3)cs2)cc1  -14.1%
29. COc1ccc(C(CNC(=O)c2ccc(S(=O)(=O)Nc3ccccc3F)cc2)N(C)C)cc1 (stereo unspecified)  -13.4%
30. CCNC(=O)C1(C)CCN(Cc2ccc(C(=O)OCC)o2)C1 (stereo unspecified)  -13.1%
31. Cc1ccc(S(=O)(=O)N2CCCC2C(=O)OCc2nc3sc(C)c(C)c3c(=O)[nH]2)cc1 (stereo unspecified)  -12.6%
32. O=C(Nc1ccc2c(c1)OCO2)c1cc(-c2cccc(Cl)c2)on1  -12.5%
33. O=C1CCCCC1Sc1ccc(Cl)cc1[N+](=O)[O-] (stereo unspecified)  -11.8%
34. CCCNC(=O)C1(C)CCCN(Cc2c(C)nn(-c3ccccc3)c2C)C1 (stereo unspecified)  -11.8%
35. CN(C(=O)COC(=O)Cn1cnc2c1c(=O)n(C)c(=O)n2C)C1(C#N)CCCCC1  -11.2%
36. Oc1cccc(CCc2ccccn2)c1  -10.9%
37. COc1cc2[nH]c(O)c(C=O)c2cc1OC  -10.3%
38. Cc1cc(C)cc(NC(=O)C2CCN(c3nc(C)cc(C)n3)CC2)c1  -9.07%
39. CNC(=O)NC(=O)C(OC(=O)c1cccc(S(=O)(=O)N2CCCCC2)c1)c1ccccc1 (stereo unspecified)  -8.68%
40. O=c1cnnc(Nc2ccccc2F)[nH]1  -6.88%
41. COCCN(CCOC)c1nc(N)c2c(N)nc3c(c2c1C#N)CC(=O)N3Cc1ccc(Cl)cc1  -6.53%
42. CCOC(=O)c1cc(-c2ccccc2)n(-c2cccc(C(=O)Nc3cc(OC)cc(OC)c3)c2)c1C  -5.9%
43. S=c1[nH]c(-c2cccs2)cn1-c1ccccc1  -5.38%
44. N#Cc1ccccc1NC(=O)c1ccc2c(c1)OCO2  -4.16%
45. O=C(O)CCC(=O)NCc1ccc2[nH]c3c(c2c1)CCCC3  -3.68%
46. COC(=O)C1CC2=C(CC(C)(C)CC2=O)N(c2ccccc2)C1=O (stereo unspecified)  -3.49%
47. O=C(Nc1nc(-c2ccc(-c3ccccc3)cc2)cs1)c1cnccn1  -2.66%
48. Cc1ccc(NC(=O)CSc2sc3c(O)cc(=O)[nH]c3c2C#N)cc1C  -2.41%
49. CCOC(=O)C1CCCN(C(=O)C2CCN(c3nnc(-n4cccc4)s3)CC2)C1 (stereo unspecified)  -2.31%
50. CCCC(=O)Nc1cc2nn(-c3ccccc3)nc2cc1C  -1.95%
51. CCCNC(=O)C1(C)CCCN(C(=O)c2cccc(OC(C)=O)c2C)C1 (stereo unspecified)  -1.02%
52. COc1cccc(COC(=O)C2CCN(S(=O)(=O)c3cccs3)CC2)c1OC  -0.942%
53. CCOC(=O)c1c(C)[nH]c(C)c1S(=O)(=O)N(C)CC(=O)Nc1ccccc1C  -0.387%
54. CN(C)/C=C(/C(=O)c1ccccc1Cl)S(C)(=O)=O  -0.266%
55. c1ccc(-c2cn3cccnc3n2)cc1  -0.0131%
56. Oc1ccc(CN2CCN(c3ncccn3)CC2)cc1  0.51%
57. O=c1[nH]c(NCCO)nnc1Cc1ccc(Cl)cc1  0.596%
58. COc1cccc(OC)c1C(=O)N1CCN(Cc2cccnc2)CC1  0.63%
59. C=CCNC(=O)CC12CC3CC(C1)CC(CC(=O)NCC=C)(C3)C2  1.95%
60. CCCCOC(=O)Nc1nnc(CC(=O)NCc2ccccc2)s1  2.02%
61. CS/C(=C\[N+](=O)[O-])Nc1ccc(C)cc1  2.33%
62. Cc1nc2ccc(C(=O)O)cc2[nH]1  3.42%
63. CCOC(=O)C1CCCN(C(=O)c2cccc3ccccc23)CC1 (stereo unspecified)  5.97%
64. CCOC(=O)c1sc(NC(=O)C2CSC3(C)CCC(=O)N23)nc1C (stereo unspecified)  6.57%
65. O=C(c1cn(-c2ccccc2)nc1-c1cc2ccccc2oc1=O)N1CCOCC1  7.05%
66. CCC(Oc1ccccc1C)C(=O)Nc1ccc(S(=O)(=O)Nc2cc(C)on2)cc1 (stereo unspecified)  7.59%
67. O=C(NCc1ccc(F)cc1)C1CCN(C(=O)Nc2ccc(F)cc2)CC1  7.91%
68. COC(=O)C(=Nc1ccccc1)/C(C(=O)C(=O)N(C)c1ccccc1)=C(\O)c1ccc(Cl)cc1  7.92%
69. Cc1ccc(NC(=O)C(Cc2ccccc2)NS(=O)(=O)c2ccc3c(c2)oc(=O)n3C)cc1C (stereo unspecified)  8.66%
70. Cc1cccc(OCC(=O)NC2CC(C)(C)NC(C)(C)C2)c1  8.74%
71. COc1cc(C(C)=O)ccc1OC(=O)CN1C(=O)c2ccccc2C1=O  10.9%
72. CCCCOc1ccc(C(=O)NCC(=O)OCC(=O)c2c(N)n(C)c(=O)n(C)c2=O)cc1  14.1%
73. Cc1c(C(=O)OCC(=O)N2CCCC2=O)oc2ccccc12  14.4%
74. Cn1ccnc1SCC(=O)Nc1ccc2c(c1)OCCO2  15%
75. COc1ccc(NC(=O)COC(=O)c2ccc(NS(=O)(=O)/C=C/c3ccccc3)cc2)cc1  15.2%
76. CCN(CC)CCCSc1nc2ccccc2s1  18.1%
77. CC(C)c1nc2ccc(C(=O)O)cc2[nH]1  20.3%
78. CCC(=O)N1c2ccccc2NC2=C(C(=O)CCC2)C1c1ccco1 (stereo unspecified)  25.3%

In the case of `CCN(CC)CCCC(C)n1c2nc(=O)[nH]c(=O)c-2nc2cc(Cl)ccc21` (stereo unspecified), the Potency is reported as 8.2 µM (active).
In the case of `COc1ccc(Cc2nnc(N/N=C/c3ccccc3O)[nH]c2=O)cc1OC`, the Potency is reported as 0.0184 µM (active).
With `COc1ccccc1CNC(=O)C(Cc1ccccc1)NS(=O)(=O)c1ccc2c(c1)oc(=O)n2C` (stereo unspecified) the Potency was 20.6 µM (active).
In the case of `CSCCC(NS(=O)(=O)c1ccc2c(c1)oc(=O)n2C)C(=O)NCc1ccccc1` (stereo unspecified), the Potency is reported as “inactive”.
With `Cc1cccc(NC(=S)NCc2ccc3[nH]c4c(c3c2)CCCC4)c1` the Potency was 23.1 µM (active).
With `C=CCC[C@@H](CCCCC)OC(=O)/C=C/[C@@H](O)[C@H](O)C[C@H](O)CC=C` the Potency was 23.1 µM (active).
In the case of `COC(=O)c1ccc(/C=C/c2c(-c3ccc(OC)cc3)sc3ccccc23)cc1`, the Potency is reported as 14.6 µM (active).
With `COC(=O)Nc1nc2ccc(Sc3ccccc3)cc2[nH]1` the Potency was 651 nM (active) and 360 nM (active) and 517 nM (active).
In the case of `CC(C)c1ccc(NC(=O)C2CCN(c3nc(-c4ccc(C(C)C)cc4)no3)CC2)cc1`, the Potency is reported as 13 µM (active).
For `CCCNC(=O)C1(C)CCN(Cc2csc(-c3ccc(Cl)cc3)n2)C1` (stereo unspecified), the Potency was 23.1 µM (active).
In the case of `CCCNC(=O)C1(C)CCCN(Cc2cccc(C(F)(F)F)c2)C1` (stereo unspecified), the Potency is reported as 18.4 µM (active).
With `c1cnc(Nc2nc(-c3ccc4ccccc4c3)cs2)nc1` the Potency was 29.1 µM (active).
With `c1ccc(-c2cn3c(n2)CCc2ccc4cccnc4c2-3)cc1` the Potency was 13 µM (active).
With `COc1cc(N=Cc2c(O)[nH]c3ccccc23)cc(OC)c1OC` the Potency was 20.6 µM (active).
For `COc1ccccc1-c1nn(Cc2ccccc2)cc1C(=O)N1CCN(c2ncccn2)CC1`, the Potency was 25.9 µM (active).
For `CC(C)CC[n+]1ccn(C2=C([O-])c3ccccc3C(=O)/C2=N\S(=O)(=O)c2ccccc2)c1`, the Potency was 11.6 µM (active).
In the case of `COc1cc(OC)cc(C(=O)Nc2cc3nn(-c4ccccc4)nc3cc2Cl)c1`, the Potency is reported as 11.6 µM (active).
In the case of `O=c1oc2ccccc2cc1-c1cn(-c2ccccc2)c(=S)[nH]1`, the Potency is reported as 2.59 µM (active).
In the case of `CC(C)C1C2=C(CC(C)(C)CC2=O)ON1c1ccccc1` (stereo unspecified), the Potency is reported as 25.9 µM (active).
With `CCOC(=O)C1CCCN(C(=O)c2ccc(-n3ccc4ccccc43)s2)C1` (stereo unspecified) the Potency was 18.4 µM (active).
With `CCOC(=O)c1c(C)[nH]c2c1-c1ccccc1C(=O)C2=O` the Potency was 0.517 µM (active).

With `CCCCC/C=C\C/C=C\CCCCCCCCCC(=O)O` the activity change, negative = growth inhibition was -5.48% [at 4.12 µM].

`COc1ccccc1-c1ccnc(-n2ncc(C(=O)NCCc3ccncc3)c2C)n1` gave an activity change, negative = growth inhibition of 39.7% [at 9.04 µM].
